# Screening data deposited in PubChem by Buhrlage Lab, Dana-Farber Cancer Institute and Novartis Institutes for BioMedical Research (Cambridge, Mass).
# An excerpt weighted towards active compounds, which were near 11% of everything screened.
# USP28 inh: inhibitors of human USP28 deubiquitinase | Q96RU2 | AID 1645857 | 47,000 compounds, 3% hits | inhibition, % at 25 µM | purified USP28, Ub-rhodamine cleavage fluorescence, 30 min
# USP30 inh: inhibitors of human USP30 deubiquitinase. 47,000 compounds, 5.3% hits. Q70CQ3. AID 1645860. purified USP30, Ub-rhodamine cleavage fluorescence. inhibition, % at 25 µM
# USP17 inh: blocks human USP17 ubiquitin-rhodamine cleavage. inhibition, % at 50 µM. A8MUK1. 47,000 compounds, 6.5% hits. purified USP17, Ub-rhodamine cleavage fluorescence, 3 h. AID 1645855
# OTUD3 inh: inhibitors of human OTUD3 deubiquitinase; Q5T2D3; purified OTUD3, Ub-rhodamine fluorescence, 2 h; inhibition, % at 25 µM; 47,000 compounds, 0.7% hits; AID 1645858
# Hits are given with their value; . = inactive; / = no result given. Rule as the data show it: active = inhibition above about 30%; inactive = the rest.
SMILES,USP28 inh,USP30 inh,USP17 inh,OTUD3 inh
NC(=O)c1ccccc1OCC(=O)N1CCc2ccccc21,51,76,62,.
COc1ccc(/C=C/c2cc(OC)cc(=O)o2)cc1,.,32.3,30.1,.
Cc1ccc(-c2nc(-c3ccc(=O)[nH]c3)no2)cc1F,.,.,.,.
O=C(C1CN(Cc2ccncc2)Cc2ccnn2C1)N1CCCC1 (stereo not drawn),.,.,.,.
O=C(O)C[C@@H]1CCN(C(=O)C2CC2)C[C@@H]1CC1=NCCc2cc(F)ccc21,.,.,.,.
COc1ccc(C)cc1NC(=O)C1CC(=O)Nc2nc3ccccc3n21 (stereo not drawn),.,.,70.1,.
COC(=O)c1cc(-c2csc(N)n2)c[nH]1,.,.,.,.
COc1cc2c(cc1OC)-c1cc(N(C(C)=O)c3ccc4c5c(cccc35)CC4)nc(=O)n1CC2,.,.,38,.
O=C(O)c1cccc(NC(=O)C2c3ccccc3Oc3ccccc32)c1,.,.,.,.
O=c1c2cc(-c3ccccc3)sc2n(Cc2ccc(F)cc2)c(=O)n1-c1ccccc1,.,.,.,.
CSc1ncccc1C(=O)OCc1ccccc1,49.3,.,.,.
COc1ccc(OC)c(NC(=O)CNC(c2ccccc2)c2ccccc2)c1,.,33,.,.
Cc1ccc(OCc2nc3ccccc3n2Cc2ccc(F)cc2)cc1,.,.,34.0,.
CC(C)c1ccc(NC(=O)C2CCN(S(=O)(=O)c3cccc4cnccc34)CC2)cc1,45,.,.,.
CC(C)(C(=O)N1CCC2(CC1)NC(=O)c1ccccc1N2)c1ccc(Cl)cc1,.,.,.,.
O=C(Cn1ccnc1)N1CCc2[nH]nc(-c3ccccc3)c2C1,.,.,.,.
Clc1ccccc1CSc1nnc(C2CCCCC2)n1Cc1ccccc1,.,57,37,.
Cc1cc(C(=O)N[C@H]2[C@H](O)[C@H](O)C[C@@H]2c2ccccc2C)no1,.,.,.,.
O=C(CCn1c(=O)c2ccccc2n(Cc2cc(=O)n3ccccc3n2)c1=O)N1CCc2ccccc2C1,.,.,.,.
Cc1cc(C(F)(F)F)n2nc(C3CCN(C(=O)c4cnn(C)c4C)C3)cc2n1 (stereo not drawn),.,.,50.2,.
CC(=O)Nc1ccc(S(=O)(=O)N2CCC(CC(=O)NCc3ccc(F)cc3)CC2)cc1,.,.,.,.
Cc1cc(-c2cnc(NCc3ccccc3F)nc2[C@@H]2CCCO2)on1,.,.,.,.
Cc1ccc(NC(=O)C2C3C=CC4(O3)C2C(=O)N(CCc2ccccc2)C4C(=O)NC2CCCCC2)cc1C (stereo not drawn),.,.,30.4,.
O=C(NCCc1ccccn1)c1cn2ccnc(-c3ccc(F)cc3)c2n1,.,56,.,.
COc1c([C@H](CC(C)C)OC(C)=O)ccc2c1C(=O)OCc1cc(C)cc(O)c1O2,.,.,.,.
SMILES,USP28 inh,USP30 inh,USP17 inh,OTUD3 inh
O=C1C=C(O)c2c(O)cccc2C1=O,51.2,.,92.1,.
Cc1nn(-c2cccc(C(F)(F)F)c2)c2c1C(c1ccccc1)N1C=C(Cl)C=C(Cl)C1=N2 (stereo not drawn),.,.,35,.
Cc1nn(C)c(C)c1CNc1nc(C2CC2)nc2c1CCC2,.,.,.,.
CCc1ccc(NC(=O)c2nnn(-c3cccc(C)c3)c2C)cc1,41,.,.,.
COc1cc(-c2nc(C(N)=O)c3[nH]c(=O)n(-c4ccc(C)cc4)c3n2)cc(OC)c1OC,.,45,75,.
COc1cc2c(cc1OC)CN(C(=O)CCS(=O)(=O)c1ccc(Cl)cc1)CC2,.,.,32,.
CCN1C(=O)Cc2cc(NS(=O)(=O)c3ccc(OC)cc3)ccc21,.,.,.,.
O=C(CSc1nnc(Cc2ccccc2)n1C1CCCCC1)Nc1ccccc1Cl,.,.,.,.
COc1ccc(CNC(=O)c2cnc(NCc3ccccc3)nc2C)cc1,.,.,.,.
Cc1c(O)cc(O)cc1O,.,.,54.4,47.7
CC(C)n1nnc2cc(S(=O)(=O)N3CCCCC3C(=O)O)ccc21 (stereo not drawn),.,.,.,.
CCC(O)CNc1ncnc2c1sc1nc(C)c3c(c12)CC(C)(C)OC3 (stereo not drawn),.,.,.,.
Cc1ccc(C(=O)c2cn(CC(=O)Nc3ccccc3)c3ccccc3c2=O)cc1,.,34.8,36.6,.
